Screening data deposited in PubChem by National Center for Advancing Translational Sciences (NCATS).
In the library only some 21% were active in any assay of this set; here they are far more common.
DT40 TDP1 CPT – qHTS for Inhibitors of human tyrosyl-DNA phosphodiesterase 1 (TDP1): qHTS in cells in presence of CPT | Potency, µM (series often up to 46.2 µM), for the others: at the top dose activity change, negative = growth inhibition, hits mostly inhibitors | chicken DT40 Tdp1-/-;hTDP1 cells + 20 nM CPT, ATP luminescence, 48 h | hit rate 12% among 420,000 | AID 686979, 2013; further: potency means the concentration at half of the fitted maximal effect; on the % scale 0 is the no-effect control and ±100 the full control effect; nearly all actives have a fitted effect of over 55% in size
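Chicken DT40 Tdp1-/- cells stably complemented with human TDP1 were seeded at 400 cells/well in medium containing 20 nM camptothecin, exposed to pin-transferred compounds, and grown at 37 °C for at least 48 hr. Viability was read as ATP luminescence.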
ClpP mod – qHTS Assay for Activators of ClpP; ATP-dependent Clp protease proteolytic subunit (Bacillus subtilis (strain 168)), P80244; hit rate 1.9% among 340,000; purified B. subtilis ClpP, FRET peptide cleavage, 20 min; Potency, µM (top dose mostly 57.5 µM), without a hit: at the top dose activity change, negative = active; active means well fitted falling curve with a large enough effect; inconclusive means small, poorly fitted or top-dose-only effect; inactive means no such curve, though single readings can be large or run the other way; further: potency means the concentration at half of the fitted maximal effect; the source files actives as falling curves though it sought activators and does not explain the sign; nearly all actives have a fitted effect of over 65% in size
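ClpP 10 microg/mL final, pH 8 Tris/KCl buffer with BSA, glycerol, Tween-20; compound pinned in; FRET-FV substrate; RT 20 min; Ex320/Em430; ΔFRET vs ADEP 5.8 microM, DMSO, no enzyme.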
IL-1B inflam inh – qHTS for Inhibitors of Inflammasome Signaling: IL-1-beta AlphaLISA Primary Screen | activity change, % at 57.5 µM | THP-1 LPS/ATP IL-1B secretion, AlphaLISA, 16 h; active compounds read low | AID 743279, 2014 | hit rate 4.7% among 360,000; in the data active means activity change below about -50%; inconclusive means mostly about -30% to -49%; further: on the % scale 0 is the no-effect control and ±100 the full control effect
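Secreted IL-1B measured by AlphaLISA bead assay after 16 h compound exposure of THP-1 cells; compounds (final up to 57.5 uM) added 1 h before LPS (250 ng/mL) and ATP (1.25 mM) stimulation; lower signal means less secretion.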
TDP1 cell noCPT – qHTS for Inhibitors of human tyrosyl-DNA phosphodiesterase 1 (TDP1): qHTS in cells in absence of CPT; DT40 Tdp1-/- hTDP1 cells, no CPT, ATP luminescence, 48 h; Potency, µM (series often up to 46.2 µM), for inactives: at the top dose activity change, negative = growth inhibition, most hits filed as inhibitors; hit rate 15% among 420,000; further: potency means the concentration at half of the fitted maximal effect; on the % scale 0 is the no-effect control and ±100 the full control effect; nearly all actives have a fitted effect of over 55% in size
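Luminescent ATP content (CellTiter-Glo) served as the growth readout. Knockout chicken DT40 cells expressing human TDP1 were exposed to compounds without camptothecin for a minimum 48 hr at 37 °C.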
D3 ag – qHTS of D3 Dopamine Receptor Agonist: qHTS; D3R DiscoveRx beta-arrestin cells, luminescence, 90 min; max activation, %; hit rate 0.58% among 410,000; AID 652048, 2013; in the data active means max activation above about 30%; further: 0% is about no effect
Target sequence (P35462 whole entry, looked up): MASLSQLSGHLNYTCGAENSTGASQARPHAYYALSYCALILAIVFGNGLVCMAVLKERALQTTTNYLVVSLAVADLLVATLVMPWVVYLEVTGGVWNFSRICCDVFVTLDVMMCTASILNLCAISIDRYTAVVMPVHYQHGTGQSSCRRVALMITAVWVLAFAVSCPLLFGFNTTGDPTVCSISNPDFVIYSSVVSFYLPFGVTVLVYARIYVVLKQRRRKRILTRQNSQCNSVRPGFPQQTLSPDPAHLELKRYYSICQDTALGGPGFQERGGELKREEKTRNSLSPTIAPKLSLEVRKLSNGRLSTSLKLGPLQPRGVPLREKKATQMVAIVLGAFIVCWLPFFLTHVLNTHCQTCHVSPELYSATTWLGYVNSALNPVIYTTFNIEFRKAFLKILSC
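Agonist mode: compounds and dopamine controls were applied to plated cells for 90 min at 37 degrees C after an overnight attachment at 1500 cells/well. Luminescent read-out followed 30 - 60 minutes at room temperature with DiscoveRx detection reagent.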
D3 antag – qHTS of D3 Dopamine Receptor Antagonist: qHTS; D(3) dopamine receptor (Homo sapiens), P35462; D3R cells, DiscoveRx beta-arrestin luminescence, antagonist mode; active compounds read low; hit rate 2.5% among 360,000; max response, negative = inhibition, %; in the data active means max response below about -50%; inconclusive means no clear call, values can overlap the other calls; further: on the % scale 0 is the no-effect control and ±100 the full control effect
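Cells expressing the human receptor were seeded at 1500 cells/well, incubated overnight at 37 degrees C in 5% CO2, then exposed to library compounds with dopamine controls for 90 minutes at 37 degrees C before luminescent detection.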
* = called active by the depositor; [ ] = dose if it differs, or a comment. Unless noted, the call rests on the fitted dose curve; in most records, active means well fitted inhibition curve with a large enough effect; inconclusive means small, poorly fitted or top-dose-only effect; inactive means flat fitted curve, though single readings scatter.

Results for CCC(=O)N1CCc2cc(CNC(=O)Nc3cc(C)ccc3C)ccc21 ?
DT40 TDP1 CPT: -4%; ClpP mod: -1%; TDP1 cell noCPT: -1%; D3 ag: 4

What do the screens show for `CN(C)CCN(Cc1ccccc1)C(c1ccnc2ccccc12)c1nnnn1-c1ccc2c(c1)OCCO2` (configuration not stated)?
DT40 TDP1 CPT: inconclusive; ClpP mod: -1%; IL-1B inflam inh: -5; TDP1 cell noCPT: inconclusive; D3 ag: -8; D3 antag: inconclusive

Results for O=C1CCC(c2ccccc2)N1c1ccccc1 (configuration not stated) ?
DT40 TDP1 CPT: -18%; ClpP mod: -3%; IL-1B inflam inh: 18; TDP1 cell noCPT: -10%; D3 ag: 4; D3 antag: -2

How did COc1ccc(Cc2c(-c3cccc(Cl)c3)nc3ccc(Cl)cn23)c(C)c1 do in these assays?
DT40 TDP1 CPT: 26µM*; ClpP mod: -16%; IL-1B inflam inh: 0; TDP1 cell noCPT: inconclusive; D3 ag: 5; D3 antag: 21

Results for Cc1ccc(C)c(S(=O)(=O)N2CCN(C(=O)CCCc3c[nH]c4ccccc34)CC2)c1 ?
DT40 TDP1 CPT: inconclusive; ClpP mod: -3%; IL-1B inflam inh: inconclusive; TDP1 cell noCPT: 23µM*; D3 ag: 6; D3 antag: 4

What do the screens show for `Cc1cc(Oc2ccc(-c3ccccc3)cc2)n2ncnc2n1`?
DT40 TDP1 CPT: 18µM*; ClpP mod: 1%; IL-1B inflam inh: inconclusive; TDP1 cell noCPT: -25%; D3 ag: -4; D3 antag: -7

How did CCCc1nnc(NC(=O)CCC(=O)N2CCN(Cc3ccc(Cl)cc3)CC2)s1 do in these assays?
DT40 TDP1 CPT: 16µM*; ClpP mod: -2%; IL-1B inflam inh: 19; TDP1 cell noCPT: inconclusive; D3 ag: -7; D3 antag: -2

What do the screens show for `C=C(C(=O)c1ccccc1)C(NC(C)(C)C)c1ccccc1` (configuration not stated)?
DT40 TDP1 CPT: 2.1µM*; ClpP mod: -28%; IL-1B inflam inh: -101*; TDP1 cell noCPT: 2.3µM*; D3 ag: -16; D3 antag: -18

How did CS(=O)(=O)N(CC(O)CON=C1c2ccccc2-c2ccccc21)c1ccc(F)cc1 (configuration not stated) do in these assays?
DT40 TDP1 CPT: -22%; ClpP mod: -4%; IL-1B inflam inh: -6; TDP1 cell noCPT: inconclusive; D3 ag: -7; D3 antag: -19

What do the screens show for `COc1ccc(C(=O)NCc2nc(-c3cccc(NC(=O)c4ccc(C)s4)c3)oc2C)cc1`?
DT40 TDP1 CPT: 0%[9.04 µM]; TDP1 cell noCPT: 15µM*

What do the screens show for `NC(=O)c1ccc[n+](CC(=O)OCCC23CC4CC(CC(C4)C2)C3)c1`?
DT40 TDP1 CPT: -11%; ClpP mod: 0%; IL-1B inflam inh: -4; TDP1 cell noCPT: -25%; D3 ag: -8; D3 antag: -15

How did N#CC(=C=[N-])c1nc2ccccc2nc1-[n+]1cccc(NC(=O)c2cccs2)c1 do in these assays?
DT40 TDP1 CPT: 5.8µM*; ClpP mod: 2%; IL-1B inflam inh: 19; TDP1 cell noCPT: 6.5µM*; D3 ag: -13; D3 antag: -23

How did CC(Oc1ccccc1)C(=O)N/N=C/c1ccccn1 (configuration not stated) do in these assays?
DT40 TDP1 CPT: inconclusive; ClpP mod: 0%; IL-1B inflam inh: 6; TDP1 cell noCPT: -7%; D3 ag: -2; D3 antag: -6

How did O=c1oc(-c2ccccc2)nc2c1cnn2-c1ccccc1 do in these assays?
DT40 TDP1 CPT: -25%; ClpP mod: 32%; IL-1B inflam inh: 15; TDP1 cell noCPT: -17%; D3 ag: -14; D3 antag: 8
